Structures are written as SMILES. Inconclusive results are not listed. Calls of active or inactive are those of the source. The call rests on the fitted dose curve.

For the assay, the target named is cAMP-dependent protein kinase catalytic subunit alpha (Homo sapiens) (UniProt P17612). In words: Protein Kinase A (PKA-HiBiT) SDR gain of signal screen. The note with it: PKA-HiBiT structural dynamics response (SDR), luminescence gain of signal; series mostly up to 32.9 µM; activity change, positive = signal gain: at the top concentration. In outline:
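Gain of luminescent signal after Nano-Glo HiBiT detection (10 min, RT) was the read-out. Beforehand, compounds were incubated 30 min at room temperature in the dark with 10 nM final PKA-N-HiBiT, with H-89 as positive control.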
(In general: HiBiT is a short tag that completes a luciferase, so light tracks the accessible tagged protein.)
On to `Nc1ncccc1-c1nc2ccc(-c3ccccc3)nc2n1-c1ccc(C2(N)CCC2)cc1`, for which the “activity change, positive = signal gain” value was 2.31% (inactive).
The same measure, in the same setting: to `COc1cc2ncnc(Oc3cccc(NC(=O)Nc4cc(C(C)(C)C(F)(F)F)on4)c3)c2cc1OC` belongs 1.41% (inactive); to `Cc1ccc(-n2nc(C(C)(C)C)cc2NC(=O)NCc2cc(F)ccc2Oc2ccc3c(cnn3CCO)c2)cc1`, -20.1% (inactive).
In the case of `O=C(O)C1(Cc2cccc(Nc3nccs3)n2)CCC(Oc2cccc(Cl)c2F)CC1` (stereo not given), the Potency was 14.5 µM (active).
Regarding `Cc1ccc(C(=O)Nc2ccc(CN3CCN(C)CC3)c(C(F)(F)F)c2)cc1C#Cc1cnc2[nH]ncc2c1`, the “activity change, positive = signal gain” value is 7.29% (inactive).
Still for that read-out and setting: to `C=CC(=O)Nc1cc2c(Nc3ccc(F)c(Cl)c3)ncnc2cc1OCCCN1CCOCC1` belongs 4.93% (inactive); to `Cc1cc(NC(=O)c2ccc(C)c(Nc3nccc(-c4cccnc4)n3)c2)cc(-n2cnc(C)c2)c1`, -7.69% (inactive); to `Cc1cc(O)c2c(c1)C(=O)c1cc(O)cc(O)c1C2=O`, -17% (inactive).
Still for that read-out and setting: to `Cc1cn(-c2cccc(NC(=O)c3ccc(C)c(Nc4nccc(-c5cccnc5)n4)c3)c2)cn1` belongs -0.576% (inactive); to `CN1CCN(c2ccc(Nc3ncc4cc(C#N)c(=O)n(C5CCCC5)c4n3)cc2)CC1`, 10.8% (inactive); to `c1ccc(-c2oc3ncnc(NC[C@@H]4CCCO4)c3c2-c2ccccc2)cc1`, 5.8% (inactive).
Still for that read-out and setting: to `CCCS(=O)(=O)Nc1ccc(F)c(C(=O)c2c[nH]c3ncc(Cl)cc23)c1F` belongs 6.54% (inactive).
`CN(c1ncccc1CNc1nc(Nc2ccc3c(c2)CC(=O)N3)ncc1C(F)(F)F)S(C)(=O)=O`: the Potency is 4.41 µM (active).
Regarding `Cn1ncc(NC(=O)c2nc(-c3c(F)cccc3F)sc2N)c1N1CC[C@@H](N)[C@H](F)CC1`, the Potency is 0.7 µM (active).
Take `COc1cc2nccc(Oc3ccc(NC(=O)Nc4ccc(F)cc4F)c(F)c3)c2cc1OC`: the “activity change, positive = signal gain” value was 5.98% (inactive).
With `COc1cc(N2CCOCC2)ccc1Nc1ncc(Cl)c(Nc2ccccc2NS(C)(=O)=O)n1`, the Potency was 1.34 µM (active).
For `Cc1cc(F)ccc1-c1nc(NC(CO)CO)nc2c1ccc(=O)n2-c1c(F)cccc1F`, the “activity change, positive = signal gain” value is 4.46% (inactive).
On the same count and under the same terms, the result for `COc1cc2ncnc(Nc3ccc(F)c(Cl)c3)c2cc1OCCCN1CCOCC1` reads 10% (inactive); that for `CCn1nc(C2CCN(C(=O)CCO)CC2)nc1-c1cnc(N)c(-c2nnc(C(C)(C)C)o2)n1`, 7.07% (inactive).
On the same count and under the same terms, to `FC(F)(F)c1ccc(/C=C/c2nc(COc3ccc(CCCCn4ccnn4)cc3)co2)cc1` belongs 7.11% (inactive).
Regarding `Nc1nc(NCCNc2ncc(-n3ccnc3)c(-c3ccc(Cl)cc3Cl)n2)ccc1[N+](=O)[O-]`, the “activity change, positive = signal gain” value was -35.6% (inactive).
Regarding `CCN(CC)CCOc1ccc(Nc2ncc3cc(-c4c(Cl)cccc4Cl)c(=O)n(C)c3n2)cc1`, the “activity change, positive = signal gain” value is -49.5% (inactive).
In the case of `CO[C@H]1/C=C/O[C@@]2(C)Oc3c(C)c(O)c4c(O)c(c(/C=N\N5CCN(C6CCCC6)CC5)c(O)c4c3C2=O)NC(=O)/C(C)=C\C=C\[C@H](C)[C@H](O)[C@@H](C)[C@@H](O)[C@@H](C)[C@H](OC(C)=O)[C@@H]1C`, the “activity change, positive = signal gain” value is -45.8% (inactive).
Same read-out and setting: to `C=CC(=O)N1CCC(Oc2cc3c(Nc4ccc(Cl)c(Cl)c4F)ncnc3cc2OC)CC1` belongs 8.76% (inactive).
As for `CC[C@@](C)(Nc1ccnc(-c2c[nH]c3ncccc23)n1)C(=O)NCC(F)(F)F`, the Potency was 12 µM (active).
Take `C=CC(=O)Nc1cccc(Oc2nc(Nc3ccc(N4CCN(C)CC4)cc3OC)ncc2Cl)c1`: the “activity change, positive = signal gain” value is 2.43% (inactive).
Still for that read-out and setting: to `O=C(NC1CCNCC1)c1[nH]ncc1NC(=O)c1c(Cl)cccc1Cl` belongs 1.69% (inactive); to `Cc1cc(F)ccc1-c1nc(NCCN=C(N)NC#N)nc2c1ccc(=O)n2-c1c(F)cccc1F`, 4.31% (inactive); to `COc1ccc(S(=O)(=O)N(C(C)=O)c2ccccc2/C=C/c2cc[n+]([O-])cc2)cc1`, 5.77% (inactive).
The same measure, in the same setting: to `CNC(=O)c1ccccc1Nc1nc(Nc2ccc(N3CCOCC3)cc2OC)ncc1Cl` belongs 19.9% (inactive); to `COc1cc(NC(=O)c2cccc(-n3cc(NC(=O)Nc4cccc(C)c4)cn3)c2)cc(OC)c1OC`, 1.34% (inactive); to `Cc1nc(NC(=O)N2CCC[C@H]2C(N)=O)sc1-c1ccnc(C(C)(C)C(F)(F)F)c1`, -0.666% (inactive).
On to `CSc1cccc(Nc2ncc3cc(-c4c(Cl)cccc4Cl)c(=O)n(C)c3n2)c1`, for which the “activity change, positive = signal gain” value is -1.1% (inactive).
Same read-out and setting: to `Cc1ncc(NC(=O)c2ccc(CN3CCN(C)CC3)c(C(F)(F)F)c2)cc1Nc1nccc(-c2cccnc2)n1` belongs 8.51% (inactive).
Take `COc1cc(N2CCC(N3CCN(C)CC3)CC2)ccc1Nc1ncc(Cl)c(Nc2ccccc2P(C)(C)=O)n1`: the Potency was 5.55 µM (active).

The values above are taken from PubChem BioAssay AID1963322 (National Center for Advancing Translational Sciences (NCATS), 2024).
